Compound activity from PubChem BioAssay.
HCMV antiviral: qHTS Assay for inhibitors of the human cytomegalovirus (HCMV); HFF cells, HCMV-luciferase reporter, 72 h; active compounds read low; activity change, negative = inhibition, % at 57.5 µM; 4.5% of 410,000 active; in the data active means activity change below about -60%; inconclusive means no clear call, values can overlap the other calls; inactive means above about -39%; further: on the % scale 0 is the no-effect control and ±100 the full control effect
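Human foreskin fibroblasts infected with luciferase-reporter HCMV at MOI 1 PFU/cell, compounds at two doses. Luciferase measured 72 h post infection; normalized to buffer-only basal and Salinomycin (10uM) controls.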
HCV inhibitor: qHTS Assay for Inhibitors of Hepatitis C Virus (HCV); 3.4% of 340,000 active; Potency, µM (highest dose often 41.8 µM), inactives show at the top dose activity change, negative = inhibition, usual class: inhibitors; Huh7.5.1 HCVcc-Cre infection, luciferase reporter, 44 h; further: potency means the concentration at half of the fitted maximal effect; on the % scale 0 is the no-effect control and ±100 the full control effect
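Infectious HCV cell culture screen: compound-treated cells (1,000/well, pre-plated 4 h) are infected with HCVcc-Cre at roughly 0.5 moi and grown 44 h. Infection is quantified by luciferase signal after 15 min substrate incubation at room temperature.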
Shiga inhibitor: A qHTS for Small Molecule Inhibitors of Shiga Toxin. 9.2% of 290,000 active. inhibition, % at 38.7 µM. AID 2315, 2010. Vero cells, Shiga toxin protein synthesis inhibition reporter; in the data active means inhibition mostly above about 28%, no sharp cut-off; inactive means mostly below about 43%; further: 0% is about no effect
Cycloheximide cs: Cycloheximide Counterscreen for Small Molecule Inhibitors of Shiga Toxin. 12% of 300,000 active. cell reporter, cycloheximide protein synthesis inhibition counterscreen. max response, %; in the data active means max response mostly above about 13%, no sharp cut-off; inactive means mostly below about 14%; further: read at 38.3 µM for the half of the compounds with a filed dose; 0% is about no effect
Pf growth 48h: Primary qHTS for delayed death inhibitors of the malarial parasite plastid, 48 hour incubation; Potency, µM (top dose mostly 28.7 µM), for inactives: top-dose activity change, negative = inhibition, hits mostly inhibitors; P. falciparum luciferase growth in erythrocytes, 48 h; AID 504832, 2011; 5.9% of 310,000 active; further: potency means the concentration at half of the fitted maximal effect; on the % scale 0 is the no-effect control and ±100 the full control effect
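Parasite viability was followed by luminescence of a genomically integrated firefly luciferase. Cultures held 0.1% parasitemia at 2% hematocrit (final), incubated under 5% CO2 at 37 C.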
Pf growth 96h: Primary qHTS for delayed death inhibitors of the malarial parasite plastid, 96 hour incubation; P. falciparum luciferase reporter growth, 96 h; Potency, µM (titrated, usually from 28.7 µM), for the others: at the highest dose activity change, negative = inhibition, actives largely listed as inhibitors; 6.9% of 320,000 active; AID 504834, 2011; further: potency means the concentration at half of the fitted maximal effect; on the % scale 0 is the no-effect control and ±100 the full control effect
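Plates of compound plus infected erythrocytes (2% hematocrit, 0.05% parasitemia final) incubate 96 hours, 37 C, 5% CO2. Detection reagent added; reduced luminescence from the parasites' luciferase reporter flags inhibition.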
Numbers without * were called inactive; ! = not active in a repeat. Most compounds without a hit are left out; they make up all but 21% or so of the library. Unless noted, the call rests on the fitted dose curve; in most records, active means well fitted inhibition curve with a large enough effect; inconclusive means small, poorly fitted or top-dose-only effect, or another doubt; inactive means no such curve, though single readings can be large or run the other way.

O=C(c1cc(-c2ccccc2)nn1-c1ccccc1)N1CCN(S(=O)(=O)c2cccc(F)c2)CC1 was read as HCMV antiviral -28.3, HCV inhibitor 4.4%, Pf growth 48h 6.2% and Pf growth 96h inconclusive.
For COc1ccc(C2=NCN(c3ccc(C)cc3)C(=S)N2)cc1 the results were HCMV antiviral -14.0, HCV inhibitor -4.7%, Shiga inhibitor 41.7, Cycloheximide cs 36.1* and Pf growth 96h 7.3%.
`CCOC(=O)c1nn(-c2ccccc2Cl)c(=O)cc1OCC(=O)Nc1cccc(OC)c1` gave HCMV antiviral -14.8, HCV inhibitor 4.4%, Pf growth 48h 5.1% and Pf growth 96h 17.2%.
Screening O=C(NCC1CCCO1)c1ccc(N2CCCCC2)nc1 (stereo not drawn) returned HCMV antiviral 31.3, HCV inhibitor -3.3%, Shiga inhibitor 40.5*, Cycloheximide cs 27.6*, Pf growth 48h 61.7% and Pf growth 96h inconclusive.
For CCOCCCNc1nc2c(S(=O)(=O)c3ccc(CC)cc3)nnn2c2ccc(Cl)cc12 the results were HCMV antiviral 2.2.
CC1=C(C(=O)OCc2ccc3c(c2)OCO3)C(c2ccccc2OCc2ccccc2)NC(=O)N1 (stereo not drawn) was read as HCMV antiviral -24.2, HCV inhibitor 10µM*, Shiga inhibitor -27.0, Cycloheximide cs 0.8 and Pf growth 48h 10.4µM*.
Screening COc1cccc(NC(=O)c2ccccc2Br)c1 returned HCMV antiviral 65.1, HCV inhibitor 6.4%, Cycloheximide cs 28.2*, Pf growth 48h 111.0% and Pf growth 96h -16.3%.
`CN1C(=O)c2[nH]nc(-c3ccc(F)cc3)c2C1c1cccc(O)c1` (stereo not drawn) gave HCMV antiviral 12.7.
CCCCCC(=O)Nc1nc(C)c(-c2csc(Nc3cc(Cl)ccc3C)n2)s1 was read as HCMV antiviral 116.7, HCV inhibitor -0.9%, Shiga inhibitor -7.2, Cycloheximide cs -3.0, Pf growth 48h inconclusive and Pf growth 96h inconclusive.
Screening Oc1ccc(Cl)cc1Cc1cc(Cl)ccc1O returned HCMV antiviral -88.6*, HCV inhibitor inconclusive, Shiga inhibitor 25.8, Cycloheximide cs -0.7, Pf growth 48h inconclusive and Pf growth 96h inconclusive.
CN(Cc1nc(Cc2ccccc2F)no1)[C@@H]1CS(=O)(=O)C[C@H]1O was read as HCMV antiviral 16.6, HCV inhibitor 20.3%, Shiga inhibitor 0.6, Cycloheximide cs 0.3, Pf growth 48h 34.1% and Pf growth 96h 11.7µM*.
Screening COc1ccccc1Nc1nc(Cl)nc(NC(C)(C)C)n1 returned HCMV antiviral inconclusive, HCV inhibitor inconclusive, Shiga inhibitor 9.5, Cycloheximide cs 11.2*, Pf growth 48h 0.7% and Pf growth 96h 12.2%.
`COc1ccc(CC(=O)Nc2ccccc2NC(=O)Cc2ccc(OC)cc2)cc1` gave HCMV antiviral 29.5, HCV inhibitor -11.6%, Shiga inhibitor -5.7, Cycloheximide cs -1.3, Pf growth 48h 6.57µM* and Pf growth 96h 19.7%.
`COc1ccc(S(=O)(=O)Oc2ccc3c(c2)O/C(=C\c2cccnc2)C3=O)cc1` gave HCMV antiviral -109.6*, HCV inhibitor inconclusive, Shiga inhibitor -4.8, Cycloheximide cs -4.6 and Pf growth 96h -4.6%.
For C=CCN1CC[C@]23CCCCC2[C@H]1Cc1ccc(O)cc13 (stereo partly drawn) the results were Pf growth 48h inconclusive and Pf growth 96h 15.1µM*.
For COc1ccc(CCC(=O)Nc2cccc(S(=O)(=O)N3CCCCCC3)c2)cc1 the results were HCMV antiviral -5.1, HCV inhibitor inconclusive, Pf growth 48h inconclusive and Pf growth 96h 0.0%.
`Cc1cccc(C)c1Nc1c(-c2ccccn2)nc2ccccn12` gave HCMV antiviral -97.1*, HCV inhibitor 10µM*, Shiga inhibitor -13.0, Cycloheximide cs -3.1, Pf growth 48h inconclusive and Pf growth 96h -11.1%.
COc1ccc(-c2cc(C(=O)N/N=C/c3cccnc3)c3cc(C)cc(C)c3n2)cc1 was read as HCMV antiviral inconclusive, HCV inhibitor -24.6%, Shiga inhibitor 8.7, Cycloheximide cs 10.4, Pf growth 48h 0.0% and Pf growth 96h -25.8%.
O=C(NCc1cccs1)c1cc(-c2ccncc2)nc2ccc(Br)cc12 was read as Shiga inhibitor -12.3, Cycloheximide cs -2.0, Pf growth 48h inconclusive and Pf growth 96h inconclusive.
O=c1c2oc3ccccc3c2n(Cc2ccccc2F)c(=O)n1Cc1ccco1 was read as HCMV antiviral 1.4.
COc1cc(OC)c2ccc(=O)oc2c1C(CCN1CCCC(C)C1)c1ccc2c(c1)OCO2 (stereo not drawn) was read as HCMV antiviral 10.8, HCV inhibitor -17.2%, Shiga inhibitor 124.5*!, Cycloheximide cs 43.6*!, Pf growth 48h 9.28µM* and Pf growth 96h 10.4µM*.
For Cc1ccccc1Nc1nc(N2CCOCC2)nc(N2CCOCC2)n1 the results were HCMV antiviral active, HCV inhibitor -17.0%, Shiga inhibitor -1.9, Cycloheximide cs -2.4, Pf growth 48h inconclusive and Pf growth 96h 5.4%.
Screening Cc1ccccc1NC(=S)Nc1ccc2[nH]c(=O)[nH]c2c1 returned HCMV antiviral -25.4, HCV inhibitor 9.7%, Shiga inhibitor -9.4, Cycloheximide cs 1.2, Pf growth 48h -6.5% and Pf growth 96h 25.7%.
`Cc1c(C(=O)N2CCC3(CC2)OCCO3)oc2ccccc12` gave HCMV antiviral -20.7, HCV inhibitor 7.2%, Shiga inhibitor 28.0, Cycloheximide cs 11.1, Pf growth 48h 7.5% and Pf growth 96h 38.1%.
`O=C(O)Cn1cnc2ccccc2c1=O` gave HCMV antiviral 25.1, HCV inhibitor 4.4%, Shiga inhibitor -16.6, Cycloheximide cs -6.8 and Pf growth 96h -19.7%.
Cc1cc(C(=O)N2CCN(C(c3ccccc3)c3ccccc3)CC2)no1 was read as HCMV antiviral -17.8, HCV inhibitor inconclusive, Shiga inhibitor 13.1, Cycloheximide cs 1.1, Pf growth 48h 9.28µM* and Pf growth 96h inconclusive.
For COC(=O)c1ccc2c(=O)n(Cc3ccc(C(=O)NCCCN4CCC(C)CC4)cc3)c(=S)[nH]c2c1 the results were HCMV antiviral inconclusive, HCV inhibitor inconclusive, Shiga inhibitor 24.9, Cycloheximide cs 10.5, Pf growth 48h inconclusive and Pf growth 96h inconclusive.
